Experiment [1] deals with Glycogen synthase kinase-3 beta (Homo sapiens) (UniProt P49841). The following applies: at 1 µM.
Experiment [2] concerns the target Homeodomain-interacting protein kinase 1 (Homo sapiens) (UniProt Q86Z02). The following applies: at 1 µM.
Experiment [3] concerns the target T1, Homeodomain-interacting protein kinase 4 (Homo sapiens) (UniProt Q8NE63).
T1 sequence (whole entry): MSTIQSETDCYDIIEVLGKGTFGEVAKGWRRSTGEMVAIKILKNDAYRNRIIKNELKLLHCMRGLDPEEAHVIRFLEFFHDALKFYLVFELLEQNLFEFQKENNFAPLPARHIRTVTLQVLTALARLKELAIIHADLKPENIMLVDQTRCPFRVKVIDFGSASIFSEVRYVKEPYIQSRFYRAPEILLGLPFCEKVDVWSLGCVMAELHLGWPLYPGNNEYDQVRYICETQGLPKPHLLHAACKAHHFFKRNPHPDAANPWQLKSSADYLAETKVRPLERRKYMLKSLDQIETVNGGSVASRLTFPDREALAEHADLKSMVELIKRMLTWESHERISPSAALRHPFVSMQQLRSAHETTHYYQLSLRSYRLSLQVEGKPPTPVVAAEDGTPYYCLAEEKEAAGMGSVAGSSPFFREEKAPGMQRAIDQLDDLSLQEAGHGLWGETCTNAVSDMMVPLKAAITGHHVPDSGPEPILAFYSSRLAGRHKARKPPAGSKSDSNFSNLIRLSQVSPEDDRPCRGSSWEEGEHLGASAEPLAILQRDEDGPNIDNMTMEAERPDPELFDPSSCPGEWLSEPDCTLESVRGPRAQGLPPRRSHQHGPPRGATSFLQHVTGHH
The following applies: at 0.1 µM.

Experiment [4] addresses T1, Homeodomain-interacting protein kinase 4 (Homo sapiens). The following applies: at 1 µM.
The target of experiment [5] is Mitogen-activated protein kinase 9 (Homo sapiens) (UniProt P45984). The following applies: at 0.1 µM.
Experiment [6] has the same target. The following applies: at 1 µM.
The target of experiment [7] is Mitogen-activated protein kinase 1 (Homo sapiens) (UniProt P28482). The following applies: at 0.1 µM.
Experiment [8] shares this target. The following applies: at 1 µM.
Experiment [9] has as its target Mitogen-activated protein kinase 3 (Homo sapiens) (UniProt P27361). The following applies: at 0.1 µM.
For experiment [10] the target is unchanged. The following applies: at 1 µM.
The target of experiment [11] is SRSF protein kinase 3 (Homo sapiens) (UniProt Q9UPE1). The following applies: at 0.1 µM.
Experiment [12] shares this target. The following applies: at 1 µM.
Experiment [13] deals with Mitogen-activated protein kinase 14 (Homo sapiens) (UniProt Q16539). The following applies: at 0.1 µM.
For experiment [14] the target is unchanged. The following applies: at 1 µM.
Experiment [15] deals with Mitogen-activated protein kinase 11 (Homo sapiens) (UniProt Q15759). The following applies: at 0.1 µM.
Experiment [16] shares this target. The following applies: at 1 µM.
Experiment [17] deals with T2, Mitogen-activated protein kinase 13 (Homo sapiens) (UniProt O15264).
T2 sequence (whole entry): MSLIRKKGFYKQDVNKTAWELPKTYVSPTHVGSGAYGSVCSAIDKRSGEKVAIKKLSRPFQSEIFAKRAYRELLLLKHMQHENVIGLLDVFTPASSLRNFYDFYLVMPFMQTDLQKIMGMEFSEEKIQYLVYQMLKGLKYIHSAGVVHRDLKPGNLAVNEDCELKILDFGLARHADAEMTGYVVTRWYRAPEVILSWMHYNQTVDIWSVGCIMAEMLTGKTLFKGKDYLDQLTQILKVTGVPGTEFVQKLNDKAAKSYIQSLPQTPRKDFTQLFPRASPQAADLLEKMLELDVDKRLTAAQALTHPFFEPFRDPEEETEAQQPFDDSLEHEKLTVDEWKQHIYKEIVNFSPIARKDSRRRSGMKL
The following applies: at 0.1 µM.

In experiment [18] the target is T2, Mitogen-activated protein kinase 13 (Homo sapiens). The following applies: at 1 µM.
For experiment [19], the target named is T3, Mitogen-activated protein kinase 12 (Homo sapiens) (UniProt P53778).
T3 sequence (whole entry): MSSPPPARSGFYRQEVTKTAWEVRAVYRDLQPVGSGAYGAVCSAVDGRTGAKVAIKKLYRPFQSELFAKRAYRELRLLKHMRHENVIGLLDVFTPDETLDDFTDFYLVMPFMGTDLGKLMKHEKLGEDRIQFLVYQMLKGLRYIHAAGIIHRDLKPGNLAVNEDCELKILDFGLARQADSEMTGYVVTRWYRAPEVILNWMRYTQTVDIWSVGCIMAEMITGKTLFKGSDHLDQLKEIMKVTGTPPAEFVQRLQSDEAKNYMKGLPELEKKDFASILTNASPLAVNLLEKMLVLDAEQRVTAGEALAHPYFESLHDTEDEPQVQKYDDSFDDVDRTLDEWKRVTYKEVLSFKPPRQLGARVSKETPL
The following applies: at 0.1 µM.

Experiment [20] deals with Homeodomain-interacting protein kinase 1 (Homo sapiens) (UniProt Q86Z02). The following applies: at 0.1 µM.
Chain of Homeodomain-interacting protein kinase 1 (Homo sapiens) (Q86Z02 whole entry, looked up): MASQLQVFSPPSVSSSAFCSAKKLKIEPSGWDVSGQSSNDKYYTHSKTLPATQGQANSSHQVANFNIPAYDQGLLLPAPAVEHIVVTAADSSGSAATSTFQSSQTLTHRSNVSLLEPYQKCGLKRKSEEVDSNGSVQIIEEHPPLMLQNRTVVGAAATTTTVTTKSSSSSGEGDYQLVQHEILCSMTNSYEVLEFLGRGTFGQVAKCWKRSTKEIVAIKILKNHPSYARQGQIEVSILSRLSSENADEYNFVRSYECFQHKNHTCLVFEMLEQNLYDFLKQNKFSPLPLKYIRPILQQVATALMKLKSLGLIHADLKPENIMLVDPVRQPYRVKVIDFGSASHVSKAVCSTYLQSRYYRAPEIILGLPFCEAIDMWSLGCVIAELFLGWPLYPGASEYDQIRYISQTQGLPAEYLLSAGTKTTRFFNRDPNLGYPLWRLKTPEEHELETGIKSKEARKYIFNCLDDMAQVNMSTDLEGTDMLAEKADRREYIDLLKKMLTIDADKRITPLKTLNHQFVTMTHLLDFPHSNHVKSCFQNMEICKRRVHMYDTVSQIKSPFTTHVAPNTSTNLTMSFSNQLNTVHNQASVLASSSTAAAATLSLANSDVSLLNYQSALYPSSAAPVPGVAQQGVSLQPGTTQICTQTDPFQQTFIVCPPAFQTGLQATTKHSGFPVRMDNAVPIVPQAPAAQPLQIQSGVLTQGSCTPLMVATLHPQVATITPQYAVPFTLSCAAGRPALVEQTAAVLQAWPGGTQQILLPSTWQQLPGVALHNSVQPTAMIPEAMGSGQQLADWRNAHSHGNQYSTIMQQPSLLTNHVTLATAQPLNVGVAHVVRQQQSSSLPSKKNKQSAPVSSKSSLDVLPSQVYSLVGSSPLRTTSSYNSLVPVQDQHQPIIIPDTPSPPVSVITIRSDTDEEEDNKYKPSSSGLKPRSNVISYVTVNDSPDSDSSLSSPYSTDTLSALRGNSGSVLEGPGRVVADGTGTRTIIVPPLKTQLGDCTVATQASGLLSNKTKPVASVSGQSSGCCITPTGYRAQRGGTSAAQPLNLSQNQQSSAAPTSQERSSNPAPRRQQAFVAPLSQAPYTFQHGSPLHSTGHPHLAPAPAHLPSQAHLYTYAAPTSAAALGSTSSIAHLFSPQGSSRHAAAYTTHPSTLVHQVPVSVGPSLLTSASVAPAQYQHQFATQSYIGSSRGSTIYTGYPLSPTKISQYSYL

Chain of Mitogen-activated protein kinase 1 (Homo sapiens) (P28482 whole entry): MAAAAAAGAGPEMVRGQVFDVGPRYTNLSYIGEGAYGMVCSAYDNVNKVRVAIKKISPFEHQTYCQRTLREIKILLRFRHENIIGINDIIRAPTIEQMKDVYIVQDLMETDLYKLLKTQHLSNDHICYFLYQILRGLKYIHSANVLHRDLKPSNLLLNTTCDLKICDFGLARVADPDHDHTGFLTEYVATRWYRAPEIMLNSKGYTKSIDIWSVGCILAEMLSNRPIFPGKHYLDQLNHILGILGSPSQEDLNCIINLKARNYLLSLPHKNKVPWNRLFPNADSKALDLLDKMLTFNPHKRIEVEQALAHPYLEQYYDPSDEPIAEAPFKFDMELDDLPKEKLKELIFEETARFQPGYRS
Chain of SRSF protein kinase 3 (Homo sapiens) (Q9UPE1 whole entry): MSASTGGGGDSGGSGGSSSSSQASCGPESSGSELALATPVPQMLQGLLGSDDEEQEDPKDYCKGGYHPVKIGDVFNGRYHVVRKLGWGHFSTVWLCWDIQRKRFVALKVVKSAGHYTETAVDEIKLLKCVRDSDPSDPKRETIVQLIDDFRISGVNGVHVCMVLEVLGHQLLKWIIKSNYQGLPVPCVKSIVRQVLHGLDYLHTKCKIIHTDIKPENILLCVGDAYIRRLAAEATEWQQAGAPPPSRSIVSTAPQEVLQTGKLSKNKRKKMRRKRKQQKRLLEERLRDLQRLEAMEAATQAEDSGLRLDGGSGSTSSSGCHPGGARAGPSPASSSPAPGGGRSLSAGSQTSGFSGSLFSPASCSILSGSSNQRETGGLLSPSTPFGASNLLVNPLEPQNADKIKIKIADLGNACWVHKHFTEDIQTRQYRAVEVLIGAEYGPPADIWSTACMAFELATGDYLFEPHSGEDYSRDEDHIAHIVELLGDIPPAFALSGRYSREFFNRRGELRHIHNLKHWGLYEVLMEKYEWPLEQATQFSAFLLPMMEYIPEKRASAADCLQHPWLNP
Chain of Mitogen-activated protein kinase 11 (Homo sapiens) (Q15759 whole entry): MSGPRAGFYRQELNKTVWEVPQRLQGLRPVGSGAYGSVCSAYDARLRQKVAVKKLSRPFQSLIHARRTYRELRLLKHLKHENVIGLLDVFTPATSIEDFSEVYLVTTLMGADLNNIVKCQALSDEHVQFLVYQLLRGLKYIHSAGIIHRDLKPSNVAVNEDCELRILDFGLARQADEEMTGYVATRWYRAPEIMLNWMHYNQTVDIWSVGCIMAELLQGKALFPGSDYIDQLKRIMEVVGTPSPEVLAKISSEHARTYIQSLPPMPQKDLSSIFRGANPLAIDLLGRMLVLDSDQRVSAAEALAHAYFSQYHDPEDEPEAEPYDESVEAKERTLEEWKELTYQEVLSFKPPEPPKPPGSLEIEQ
Chain of Mitogen-activated protein kinase 3 (Homo sapiens) (P27361 whole entry): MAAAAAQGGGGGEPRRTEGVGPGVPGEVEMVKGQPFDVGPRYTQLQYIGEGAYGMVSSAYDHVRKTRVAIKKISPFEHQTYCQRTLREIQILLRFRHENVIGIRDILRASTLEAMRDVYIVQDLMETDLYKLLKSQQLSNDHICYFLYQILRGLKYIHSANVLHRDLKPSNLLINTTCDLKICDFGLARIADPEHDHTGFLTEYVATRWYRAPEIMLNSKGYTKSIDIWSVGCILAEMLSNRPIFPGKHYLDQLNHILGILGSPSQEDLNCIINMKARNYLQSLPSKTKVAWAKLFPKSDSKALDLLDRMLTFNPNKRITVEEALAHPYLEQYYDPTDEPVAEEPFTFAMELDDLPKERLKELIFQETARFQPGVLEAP
Chain of Mitogen-activated protein kinase 9 (Homo sapiens) (P45984 whole entry, looked up): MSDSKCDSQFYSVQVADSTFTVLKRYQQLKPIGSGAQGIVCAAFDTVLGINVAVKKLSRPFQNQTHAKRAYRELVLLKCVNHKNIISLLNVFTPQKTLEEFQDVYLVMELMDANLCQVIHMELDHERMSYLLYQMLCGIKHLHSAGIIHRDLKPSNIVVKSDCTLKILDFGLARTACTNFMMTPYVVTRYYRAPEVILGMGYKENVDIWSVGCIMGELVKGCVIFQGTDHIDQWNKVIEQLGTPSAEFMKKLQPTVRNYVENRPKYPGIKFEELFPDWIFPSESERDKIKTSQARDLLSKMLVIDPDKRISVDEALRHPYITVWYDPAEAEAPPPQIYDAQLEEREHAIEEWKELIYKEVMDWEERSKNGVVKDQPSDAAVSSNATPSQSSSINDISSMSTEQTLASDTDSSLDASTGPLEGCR
Chain of Mitogen-activated protein kinase 14 (Homo sapiens) (Q16539 whole entry): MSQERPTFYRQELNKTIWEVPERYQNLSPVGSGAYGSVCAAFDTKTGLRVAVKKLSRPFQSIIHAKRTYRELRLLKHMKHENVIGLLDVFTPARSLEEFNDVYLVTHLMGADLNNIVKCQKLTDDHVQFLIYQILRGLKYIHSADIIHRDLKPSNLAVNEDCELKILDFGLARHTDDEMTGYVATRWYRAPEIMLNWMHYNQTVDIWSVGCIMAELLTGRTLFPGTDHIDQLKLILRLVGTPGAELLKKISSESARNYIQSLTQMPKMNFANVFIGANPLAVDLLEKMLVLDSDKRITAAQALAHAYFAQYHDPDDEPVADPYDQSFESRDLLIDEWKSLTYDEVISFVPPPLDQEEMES
Chain of Glycogen synthase kinase-3 beta (Homo sapiens) (P49841 whole entry, looked up): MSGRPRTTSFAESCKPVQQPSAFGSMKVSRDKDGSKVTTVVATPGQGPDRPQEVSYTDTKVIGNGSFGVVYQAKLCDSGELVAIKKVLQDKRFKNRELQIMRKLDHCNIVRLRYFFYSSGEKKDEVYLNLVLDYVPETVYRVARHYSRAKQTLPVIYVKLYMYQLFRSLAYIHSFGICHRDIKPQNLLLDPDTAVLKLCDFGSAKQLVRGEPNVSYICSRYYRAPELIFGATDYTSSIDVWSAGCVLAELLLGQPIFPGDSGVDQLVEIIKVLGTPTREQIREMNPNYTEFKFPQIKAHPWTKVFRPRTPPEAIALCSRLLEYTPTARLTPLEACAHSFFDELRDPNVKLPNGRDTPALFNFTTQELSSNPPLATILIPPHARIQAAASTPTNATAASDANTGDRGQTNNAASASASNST

Broadly, the inhibition is the relative decrease from the control value, in per cent. Turning to `COc1cc(Nc2ncc(-c3ccccc3)o2)cc(OC)c1OC`, the inhibition was 35.8% in experiment [1]; 11.2% in [2]; 0.61% in experiment [3]; 3.87% in [4]; -3.91% in [5]; -3.35% in experiment [6]. Moreover, the inhibition in [7] is -2.3%; in experiment [8], -1.83%; in experiment [9], 0.83%; in experiment [10], 1.29%; in experiment [11], -0.22%; in [12] it was 0.18%. For the same molecule, the inhibition in experiment [13] was -3.46%; in experiment [14] it was -4.25%; in experiment [15] it was 1.4%; in experiment [16], 0.04%; in [17], -0.94%; in [18], -1.63%. Besides, the inhibition in experiment [19] was -1.8%.

Turning to `CN(C)CCOc1ccc(-c2cc(-c3ccc4c(c3)CCC4=NO)c(-c3ccncc3)o2)cc1`, the inhibition is 0.28% in experiment [1]; -5.92% in experiment [20]; 2.06% in experiment [2]; 0.15% in [3]; 2.98% in experiment [4]; -1.3% in experiment [5]. Also, the inhibition is 3.02% in experiment [6]; -0.58% in experiment [7]; 0.91% in experiment [8]; -1.4% in experiment [9]; 1.25% in [10]; -6.42% in [11]. Moreover, the inhibition in [12] is -1.92%; in [13] it was -0.58%; in [14] it was 0.13%; in experiment [15], -0.55%; in experiment [16], 1.57%; in [17], -1.01%. Further, the inhibition in experiment [18] was -2.49%; in [19], -0.25%.

For `O=C(Nc1n[nH]c2nc(-c3ccc(O)cc3)c(Br)cc12)C1CC1`, the inhibition in [20] was found to be 14.7%; in experiment [2], 58%; in experiment [3], 2.65%; in [4], 10.4%; in [5] it was 12.2%; in [6], 19.4%. For the same molecule, the inhibition in experiment [7] was 5.75%; in experiment [8] it was 10.1%; in [9], 5.33%; in [10], 5.57%; in experiment [11], -1.04%; in experiment [12], 7.81%. The inhibition was 6.42% in experiment [13]; 16% in experiment [14]; 11.1% in experiment [15]; 38.8% in experiment [16]; 8.19% in experiment [17]; 32.6% in experiment [18]. For the same molecule, the inhibition in [19] amounted to 1.76%.

Regarding `O=C(Nc1n[nH]c2nc(-c3ccco3)ccc12)C1CC1`, the inhibition in [20] was 0.14%; in [2], 1.4%; in [3], 2.3%; in experiment [4], 6.99%; in experiment [5], 0.84%; in [6] it was 2.1%. The inhibition in experiment [7] stood at 0.04%; in experiment [8] it was 0.76%; in experiment [9] it was 0.6%; in experiment [10], 1.35%; in experiment [11], 0.39%; in experiment [12], 4.26%. The inhibition came out at 1.96% in experiment [13]; 5.5% in [14]; 1.81% in experiment [15]; 1.59% in experiment [16]; 1.26% in [17]; 1.37% in experiment [18]. Also, the inhibition in [19] was found to be 5.77%.

For `Fc1ccc(-c2ncn(C3CCNCC3)c2-c2ccnc(Oc3ccc4c(c3)OCO4)n2)cc1`, the inhibition in experiment [1] is 4.03%; in experiment [20], 1.02%; in experiment [2], 5.62%; in experiment [3], 4.86%; in experiment [4], 7.7%; in experiment [7], 7.64%. The inhibition in experiment [8] was 11.4%; in experiment [9], 5.84%; in experiment [10] it was 10.1%; in experiment [11] it was 1.72%; in experiment [12], 6.43%.

As to `N#Cc1ccc(Oc2nccc(-c3c(-c4ccc(F)cc4)ncn3C3CCNCC3)n2)cc1`, the inhibition in [1] was 1.96%; in experiment [20] it was -4.47%; in [2] it was -6.22%; in experiment [3] it was -0.7%; in [4] it was -0.61%; in experiment [7], 4.87%. Further, the inhibition in [8] is 6.51%; in [9] it was 6.9%; in experiment [10] it was 6.42%; in experiment [11] it was -1.55%; in [12] it was -0.03%.

For `Cc1ccc(C(=O)NC(C)C)cc1-c1ccc(C(=O)NCC2CC2)cc1`, the inhibition in experiment [1] was 3.01%; in [20], -2.55%; in experiment [2] it was 1.88%; in [3] it was 0.31%; in [4] it was 3.79%; in experiment [5] it was -1.51%. For the same molecule, the inhibition in experiment [6] is -0.22%; in experiment [7], -3.93%; in experiment [8], -4.45%; in experiment [9], -2.87%; in [10] it was -0.93%; in experiment [11], 1.71%. For the same molecule, the inhibition in [12] was -0.59%; in experiment [15], 4.42%; in experiment [16], 37%; in [17] it was -4.48%; in experiment [18] it was -4.39%; in [19], -2.72%.

Source of the values: ChEMBL document CHEMBL1961873, “Compounds: GSK PKIS; Assays: Nanosyn kinase panel” (2012).
